Screening data (PubChem)
Only some compounds are listed: those with a hit (about 9.5% of all), similar ones and a draw of the others.
Tau FP inhib – tau fibrillization inhibition (FP); hit rate 0.39% among 280,000; Potency, µM (series often up to 57.7 µM), actives largely listed as inhibitors; K18 P301L tau heparin fibrillization, Alexa594 FP, 6 h; also: nearly all actives have a fitted effect of over 55% in size
Target sequence (P10636 561-689 P618L limits assumed): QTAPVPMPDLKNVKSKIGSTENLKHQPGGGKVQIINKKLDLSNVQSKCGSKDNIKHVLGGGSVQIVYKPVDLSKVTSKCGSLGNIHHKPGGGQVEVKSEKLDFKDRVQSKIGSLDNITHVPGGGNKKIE
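Compound effects on tau fibrillization are measured by Alexa 594 fluorescence polarization (ex 555, em 632 nm). K18 P301L tau is used at 15 uM with 0.24 uM labeled tracer, and 20 uM heparin induces aggregation over 6 hr at 37 C.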
HPGD block – HPGD (human) dehydrogenase inhibition; hit rate 4.3% among 150,000; Potency, µM, actives largely listed as inhibitors; purified HPGD, NADH fluorescence kinetic, PGE2 substrate; active = well fitted inhibition curve with a large enough effect, not every such curve was filed as active; inconclusive = small, poorly fitted or top-dose-only effect, or another doubt; inactive = no such curve, though single readings can be large or run the other way
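20 nM HPGD preincubated 15 min at room temperature with compound in 50 mM Tris-HCl pH 8, 0.01% Tween 20. Started with 1 mM NAD+ and 30 uM prostaglandin E2; NADH fluorescence (360/450 nm) read 5 times over 30-s intervals, last minus first.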
ALDH1A1 block – ALDH1A1 (human) enzyme inhibition. P00352. Potency, µM (highest dose often 75.3 µM), usual class: inhibitors. Purified ALDH1A1, NADH fluorescence, propionaldehyde substrate. hit rate 7.3% among 220,000; active = well fitted inhibition curve with a large enough effect, not every such curve was filed as active; inconclusive = small, poorly fitted or top-dose-only effect, or another doubt; inactive = no such curve, though single readings can be large or run the other way
Target sequence (P00352 whole entry, looked up): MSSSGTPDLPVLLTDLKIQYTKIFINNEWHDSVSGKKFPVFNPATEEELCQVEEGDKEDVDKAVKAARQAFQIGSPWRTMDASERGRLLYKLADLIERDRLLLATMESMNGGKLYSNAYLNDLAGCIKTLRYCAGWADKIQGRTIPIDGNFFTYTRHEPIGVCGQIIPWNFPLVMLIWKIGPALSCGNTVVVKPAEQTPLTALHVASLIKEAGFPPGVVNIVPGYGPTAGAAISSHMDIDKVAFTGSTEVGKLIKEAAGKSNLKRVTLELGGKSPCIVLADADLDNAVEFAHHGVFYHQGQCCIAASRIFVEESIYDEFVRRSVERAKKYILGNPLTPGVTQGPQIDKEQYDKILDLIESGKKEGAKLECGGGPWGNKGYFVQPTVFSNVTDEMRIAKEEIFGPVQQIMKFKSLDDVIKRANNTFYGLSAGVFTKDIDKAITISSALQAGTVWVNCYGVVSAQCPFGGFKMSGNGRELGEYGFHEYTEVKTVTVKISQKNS
NPSR antagonist – neuropeptide S receptor (human) antagonism, cAMP; Q6W5P4; CHO-NPSR cells, cAMP TR-FRET, antagonist mode; Potency, µM (top dose mostly 38.3 µM), most hits filed as inhibitors; hit rate 1% among 220,000; also: nearly all actives have a fitted effect of over 50% in size
Tau fibril ThT – inhibitors of human tau fibril formation, thioflavin T binding | P10636 | recombinant tau K18 P301L, heparin-induced fibrillization, ThT fluorescence | Potency, µM (highest dose often 57.4 µM), most hits filed as inhibitors | hit rate 2.1% among 270,000; also: nearly all actives have a fitted effect of over 55% in size
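Aggregation was driven by heparin (20 uM final) acting on recombinant tau […] bearing P301L in 100 mM sodium acetate pH 7; fibrils were detected with Thioflavin T.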
Tau fluor cs – counter-screen for tau fibril formation inhibitors | tau K18 P301L Alexa594 fluorescence, heparin fibrillization | Potency, µM (titrated, usually from 57.7 µM) | hit rate 0.93% among 280,000; also: nearly all actives have a fitted effect of over 55% in size
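Human tau K18 P301L (15 uM unlabeled, 0.24 uM Alexa 594-labeled) in 100 mM sodium acetate pH 7 with 20 uM heparin, 6 hr at 37 C. ThT 30 uM added, 1 hr ambient; Alexa 594 FP and total fluorescence read at 555/632 nm.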
Numbers stand for hits; 0 = inactive; ? = inconclusive; - = not tested or not shown; ! = not confirmed by another sample; [ ] = remark or other dose. Unless noted, calls follow the shape of the dose curve; as a rule, active = well fitted curve in the direction sought with a large enough effect; inconclusive = small, poorly fitted or top-dose-only effect, or another doubt; inactive = no such curve, though single readings can be large; an effect the other way counts as inactive or inconclusive.

SMILES	Tau FP inhib	HPGD block	ALDH1A1 block	NPSR antagonist	Tau fibril ThT	Tau fluor cs
COCc1cc(C)nc2sc(C(=O)N3CCN(c4ccccc4)CC3)c(N)c12	0	?	?	0	?	0
COc1ccccc1N1CCN(C(=O)Cc2c(C(=O)O)c(C)cn2C)CC1	0	-	-	-	0	0
NNC(=O)Cc1cccnc1	-	0	0[13.5 µM]	-	-	-
CN1CCN(NC(=O)c2cn(-c3ccccc3)nc2-c2cccc(Br)c2)CC1	0	-	?	0	0	0
COc1ccc(NS(=O)(=O)c2ccc(S(=O)(=O)N3CCCC3)cc2)cc1Cl	0	0	13µM	0	0	?
CCOc1ccc(CCNC(=O)c2ccc3c(c2)c(C)c(C)n3C)cc1	0	-	-	-	?	?
COC(=O)CCC(=O)OC1(C)C(=O)C2=COC(c3ccc(OC)cc3)=CC2=C(Br)C1=O (stereo not drawn)	?	0	0	0	13µM	0
Cc1ccc(S(=O)(=O)Nc2ccccc2C(=O)OC(C)C(=O)Nc2ccc3ccccc3c2)cc1[N+](=O)[O-] (stereo not drawn)	0	0	0	0	0	0
Cc1ccccc1Nc1nc(-c2sc(NC(=O)c3cccc(Cl)c3)nc2C)cs1	0	0	18µM	0	?	?
CC1(C(=O)CSc2n[nH]c(-c3ccccc3Cl)n2)CCC(=O)O1 (stereo not drawn)	0	0	?	0	0	0
O=c1nc(/C=C/c2ccc(-c3ccc(F)cc3)o2)cc(C(F)(F)F)[nH]1	0	?	0	0	15.8µM	0
CCCCc1nc2c(c3c1C[C@H](C)OC3)CN(S(=O)(=O)c1ccc(C#N)cc1)CC2	0[11.6 µM]	0	0[13.5 µM]	-	0[11.5 µM]	0[11.6 µM]
COc1ccc(OC)c(NC(=S)N(CCc2c(C)[nH]c3ccccc23)Cc2cccs2)c1	0	0	?	0	0	7.1µM[quencher]
Cc1c(CCOC(=O)CC23CC4CC(CC(C)(C4)C2)C3)sc[n+]1CC(=O)c1ccccc1	0	-	0	?	?	0
O=c1[nH]c2ccc(NC(=S)Nc3ccc(Cl)cc3Cl)cc2[nH]1	0	0	?	0	0	0
C=CCn1c(O)c(N=NC(=S)Nc2cccc(C)c2)c2ccccc21	0	0	0	0	0	0
CC(=O)Nc1ccc(C(C#N)c2ccccc2)cc1 (stereo not drawn)	0	-	14µM	0	0	0
Cc1ccc(-c2csc3nnc(SCC(=O)N4CCN(Cc5ccccc5)CC4)n23)cc1	0	0	14µM	0	?	0
COc1ccc(S(=O)(=O)N(Cc2ccccc2)Cc2nc3ccccc3c(=O)[nH]2)cc1	0	0	6.3µM	0	0	0
c1ccc(CN2CCN(C(c3ccccc3)c3nnnn3Cc3ccccc3)CC2)cc1 (stereo not drawn)	0	0	0	0	0	0
Cc1cc(C(=O)COc2cccnc2[N+](=O)[O-])c(C)n1-c1ccccc1	0	0	20µM	0	?	0
O=C(COC(=O)CCc1ccc(S(=O)(=O)N2CCOCC2)cc1)NCc1ccc(Cl)cc1	0	-	0	0	0	0
COc1ccc(-c2nc(SCC(=O)NC3CCCC3)c(-c3ccc(OC)cc3)[nH]2)cc1	0	0	?	0	?	13µM![quencher]
C=CCCCCCCCCC(=O)NN	0	0	14µM	0	0	0
CC(C)c1ccc(NC(=S)Nc2ccc3[nH]c(=O)[nH]c3c2)cc1	0	-	40µM	0	?	?
SMILES	Tau FP inhib	HPGD block	ALDH1A1 block	NPSR antagonist	Tau fibril ThT	Tau fluor cs
CC1=NN(c2cccc(C(=O)O)c2)C(=O)/C1=C\C=C\c1ccco1	?	0	0	?	14µM	?
CCOC(=O)c1nnc2c(-c3ccc(Cl)cc3)c(C)nn2c1N	0	-	-	-	0	0
COc1ccc(NC(=O)c2c(NCc3ccc(C)o3)sc3c2CCC(C)C3)c(OC)c1 (stereo not drawn)	0	-	-	-	?	?
Cc1ccc(C(=O)Oc2ccc3c(c2)ncn3C)cc1	0	7.9µM	0	0	0	0
Cc1ccc(C(=O)/C=C/Nc2cccc([N+](=O)[O-])c2)o1	0	0	0	0	14µM	?
CCOC(=O)c1cnn(-c2c(Cc3ccccc3)c(C)nc3c(-c4ccccc4)c(C)nn23)c1N	0	0	0.1µM	0	0	0
N#Cc1cc2ccccc2nc1SCC(=O)Nc1ccc(S(=O)(=O)N2CCCC2)cc1	?	0	10µM	0	?	?
Cc1cccc(C(=O)Nc2sc3c(c2C(=O)O)CCCC3)c1	0	-	-	-	?	0
Cc1cc(=O)cc(C)n1-c1ccc(Cl)cc1	0	-	0	0	0	0
CCOC(=O)C1CSC(Cc2ccc(OCc3ccc([N+](=O)[O-])cc3)cc2)N1 (stereo not drawn)	0	0	0	-	?	?
O=C(Nc1ccc2c(c1)OCCO2)C1CCN(c2cnccn2)CC1	0	0	0	0	0	0
O=C(NCC1CCCO1)c1nc2c(nnn2Cc2ccc(F)cc2)c(=O)[nH]1 (stereo not drawn)	0	14.1µM	0	0	0	0
N#C/C(=C\c1ccc(-c2ccc(C(=O)O)cc2)o1)C(=O)Nc1ccccc1C(=O)O	0	-	-	-	2.5µM	0
Cc1ccc(/C=C/C(=O)Nc2ccc([N+](=O)[O-])cc2)o1	0	-	12µM	0	0	0
CN(C)C(/C=C/Nc1cccc([N+](=O)[O-])c1)=C(C#N)C#N	0	-	?	0	?	0
Cc1c(C(=O)Nc2ccccc2Cl)oc2ccc(S(=O)(=O)N3CCCCC3)cc12	0	-	-	-	0	0
CCNc1ccc(C(=O)OCC(=O)NCCN2C(=O)CSC2=O)cc1[N+](=O)[O-]	0	-	3.55µM	0	0	0
CC(C)C(=O)NC(=S)Nc1sc2c(c1C(N)=O)CCCC2	?	14µM	7.1µM	0	?	0
CC(=O)C1=C(C)NC(=S)NC1c1cc([N+](=O)[O-])ccc1O (stereo not drawn)	0	-	-	0	0	0
COC(=O)c1ccc(C2c3c(oc4ccccc4c3=O)C(=O)N2c2nc(C)c(C(=O)OC)s2)cc1 (stereo not drawn)	0	-	-	-	0	0
NC(N)=NS(=O)(=O)c1ccc(NC(=S)NC(=O)c2ccc(Br)cc2)cc1	0	-	10µM	0	0	0
O=C(N=Nc1c(O)n(Cc2ccccc2)c2ccccc12)c1ccncc1	0	-	-	0	16µM	0
COc1ccc(-c2nc(SCC(=O)Nc3ccc4c(c3)OCO4)c(-c3ccccc3)[nH]2)cc1	?	-	-	-	0	14µM[quencher]
Cc1ccc(S(=O)(=O)OCC2CN3C(CCC(C)C3c3ccc(Br)cc3)C(=O)O2)cc1 (stereo not drawn)	0[11.6 µM]	-	?	-	0[11.5 µM]	0[11.6 µM]
CCCn1c2ccccc2c2cnn(CC(=O)NCCCN(Cc3ccccc3)C(C)C)c(=O)c21	0	-	-	-	0	0
SMILES	Tau FP inhib	HPGD block	ALDH1A1 block	NPSR antagonist	Tau fibril ThT	Tau fluor cs
O=C1/C(=C/c2ccncc2)CCC/C1=C\c1ccncc1	5µM	-	0	0	5µM	0
Nn1cc(-c2ccccc2)nc1SCC(=O)NCCc1ccccc1	0	-	3.16µM	0	0	0
CCOC(=O)Cc1nnc(NC(=O)C2CCCCC2)s1	0	-	0	0	0	0
O=C(c1sc2cccc(F)c2c1Cl)N1CCN(c2ncccn2)CC1	0	0	28µM	0	0	0
CCOC(=O)N1CCc2c(sc(NC(=O)c3ccc(Cl)s3)c2C(N)=O)C1	0	31.6µM	18.9µM	2.51µM	?	0
CCOc1ccc2[nH]c3c(NCCc4ccc(OC)c(OC)c4)ncnc3c2c1	?	-	-	0	-	22µM[quencher]
